# Experimental data published in PubChem BioAssay AID588517 (NMMLSC, 2011).
# The whole screen tested about 1,700 compounds, of which about 65 (4%) were called active. These entries were drawn from the full list. A number with no mark means an inactive call.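 The calls were made as follows: active = fluorescence ratio to DMSO above its plate's cutoff, the plate mean ratio plus 5 SD (cut at about 210% in these data); inactive = the rest.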
# Assay: compound autofluorescence in empty-vector yeast, confirmation, artefact control for antifungal efflux pump inhibitor project, S. cerevisiae AD/pABC3, flow cytometry, Cherry Pick1 set (AID 588517);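 also: unstained yeast with no Nile Red so the signal is compound autofluorescence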
# Details: at 10 µM, stronger effect = higher value
row,SMILES,fluorescence ratio to DMSO
1,CCOc1ccc2nc(Cl)c(C3CC(c4ccccc4)=NN3C(=O)c3cccs3)cc2c1 (stereo not drawn),95.5%
2,Cc1ccc2c(c1)NC(=O)[C@@]1(C)[C@@H](c3ccccc3)[C@H]3COc4ccc(Cl)cc4[C@@H]3N1C2=O,103%
3,COc1ccccc1CSc1ncc(-c2ccc([N+](=O)[O-])cc2)[nH]1,110%
4,O=C(Nc1ccc(NC(=O)c2cccs2)cc1)c1ccc2ccccc2c1,109%
5,O=C(Cn1c(COc2ccccc2)nc2ccccc21)Nc1cc(Cl)c(Cl)cc1Cl,93.4%
6,COc1ccccc1/C=C/C=N/n1c(-c2ccc(Cl)cc2Cl)n[nH]c1=S,101%
7,Cc1cc(C)cc(NC(=O)C(OC(=O)c2ccc(O)cc2)c2ccccc2)c1 (stereo not drawn),103%
8,COc1ccc(C(=O)NC2CC(C)(C)Cc3c2cnn3-c2ccccc2)c(OC)c1 (stereo not drawn),100%
9,COc1ccc(C(=O)NC(=S)Nc2ccc(N3CCCC3)cc2)cc1OC,102%
10,CCCCN1C(=O)/C(=C/C=C2/C=Cc3ccccc3N2CC)SC1=S,68.5%
11,NNC(=O)COc1ccc(C2SCCS2)cc1,85.2%
12,CCn1c(/C=C/c2ccc([N+](=O)[O-])o2)nc2ccccc2c1=O,431% (active)
13,COc1ccc(/C=C(\C#N)c2c[nH]c3ccccc23)cc1,106%
14,CCOC(=O)c1c(NC(=S)NC(=O)c2ccco2)sc2c1CCCC2,81.2%
15,CCNc1c(NS(=O)(=O)c2ccc(C3CCCCC3)cc2)c(=O)oc2ccccc12,94%
16,Cc1c(CCOC(=O)CC23CC4CC(CC(C)(C4)C2)C3)sc[n+]1Cc1ccc([N+](=O)[O-])cc1,106%
17,CCCCCC(=O)Nc1ccc(C(=O)N/N=C/c2ccc([N+](=O)[O-])cc2)cc1,103%
18,Cc1ccc(Cn2nnc3c(=O)[nH]c(C4CCN(S(=O)(=O)/C=C/c5ccccc5)CC4)nc32)cc1,110%
19,O=C(CN1C(=O)C2C3CCC(C3)C2C1=O)Oc1ccc2ccccc2c1 (stereo not drawn),107%

row,SMILES,fluorescence ratio to DMSO
1,Cc1ccc(/C=C(\C#N)C(=O)Nc2cccc3ncccc23)o1,98.6%
2,CN=C(c1ccccc1)c1c(C)cccc1C,103%
3,COc1ccccc1NC(=O)C1CCCN1S(=O)(=O)c1ccc(Cl)cc1 (stereo not drawn),108%
4,CCCc1nnc(SCC(=O)Nc2ccc(C(=O)OCC)cc2)o1,116%
5,Cc1oc2cc3oc(=O)ccc3cc2c1C,104%
6,CN1CCN(S(=O)(=O)c2ccc(NC(=S)NC(=O)C3CC3)cc2)CC1,106%
7,CC[n+]1cc(C)ccc1/C=C/c1ccc(N(C)C)cc1,1680% (active)
8,O=S(=O)(c1ccccc1)N1CCc2ccccc21,163%
9,CC1CCc2c(sc(NC(=O)c3ccc(Cn4cc(Br)cn4)o3)c2C(N)=O)C1 (stereo not drawn),100%
10,CCNC(=O)c1c(O)c2cccc3c2n(c1=O)CC3,83.8%
11,COc1ccc2[nH]c3c(C)c4cc[n+](C)cc4c(C)c3c2c1,115%
12,CCOc1ccc(C2/C(=C(/O)c3ccc4c(c3)CC(C)O4)C(=O)C(=O)N2CCCn2ccnc2)cc1 (stereo not drawn),107%
13,Cc1ccc(N=C2NC(=O)/C(=C/C=C/c3ccco3)S2)cc1C,104%
14,CCCc1nc(N2CCN(C)CC2)c2sc(=S)n(-c3ccccc3)c2n1,99.3%
15,Cc1csc(NC(=O)c2ccc(-c3ccc(Cl)cc3Cl)o2)n1,96.6%
16,O=C(/C=C/c1c(Cl)cccc1Cl)NCc1ccccc1,98.2%
17,CC(/C=N/NC(=O)c1cc(-c2ccc3ccccc3c2)n[nH]1)=C\c1ccco1,88.7%
18,C/C(N)=C(/C#N)C(=O)COC(=O)c1cc(-c2cccc(Br)c2)nc2ccccc12,110%
19,CCOc1ccccc1/C=c1\sc2nc(-c3ccco3)nn2c1=O,126%
